Inconclusive results are not listed. A number with no mark means an inactive call. Active and inactive are the calls of the source. Calls follow the shape of the dose curve; as a rule, active = well fitted inhibition curve with a large enough effect; inconclusive = small, poorly fitted or top-dose-only effect; inactive = no such curve, though single readings can be large or run the other way.
Assay: Primary fluorescence-based thiol-reactive (MSTI) qHTS assay for identification of artifact compounds. (AID 1845221); also: nearly all actives have a fitted effect of over 65% in size;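 as to activity change, negative = thiol reactive: thiol-reactive compounds lower the probe fluorescence signal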
Details: MSTI thiol-reactivity probe, 1 h; series mostly up to 53.8 µM; activity change, negative = thiol reactive: at the top concentration
Description: PI: Alexander Tropsha Ph.D.
UNC Eshelman School of Pharmacy
University of North Carolina, Chapel Hill, North Carolina
Hits from high-throughput screening (HTS) of chemical libraries are often false positives due to their interference with the assay detection technology. In response to this problem, we generated the largest publicly available library of chemical liabilities and developed a free webtool to predict HTS artifacts, both of which are described herein. More specifically, we generated, curated, and integrated HTS datasets for thiol reactivity, redox activity, and luciferase (firefly and nano) activity. Using these curated datasets, we developed and validated several Quantitative Structure-Interference Relationship (QSIR) models to predict nuisance behavior. […] These models were employed for virtual profiling of the National Center for Advancing Translational Science's (NCATS) in-house library, and 256 compounds for each assay were selected for the experimental validation of nuisance behavior. The BA for these external predictions ranged from 58 to 78% for compounds within the applicability domains of the models. […] The models developed in this study, along with aggregation models previously developed by our group (SCAM Detective) were implemented in "Liability Predictor," an online tool which may be used as part of chemical library design or for triaging HTS hits. Both the models and the curated datasets are publicly available at https://liability.mml.unc.edu/.
SEQUENCE No. (e.g., 1, 2, 3, etc.); […] (e.g., Cells, Incubation, Reagent, etc.); VALUE; DESCRIPTION.
1; Reagent; 4 uL; […].
2; Compounds and control; 16 nL; Kalypsis pin tool (Wako USA) equipped with a 1536-well pin head.
4; Detection; Fluorescence, ViewLux microplate reader, 525 nm excitation, 598 nm emission.
NOTES (numbers refer to Sequence numbers above)
1. Assays determining (E)-2-(4-mercaptostyryl)-1,3,3-trimethyl-3H-indol-1-ium (MSTI) reactivity were performed as previously described in the literature with modifications for the quick identification of compounds reacting with thiol. In brief, 4 uL of MSTI or positive control Acetyl-MSTI (final concentrations of 4 uM and 4 uM, respectively) in assay buffer (2% DMSO in 1X PBS pH 7.4) was dispensed into all wells of a 1536-well assay plate (solid-bottom black plate; Greiner Bio One, Monroe, NC).
2. A Wako Pin-tool (Wako Automation, Richmond, VA) was used to transfer 16 nL of compounds (consisting of 7-plates in qHTS format, final concentration range 18.3 nM to 114 uM) or control MLS001163887 (final concentration range 1.22 nM to 40 uM).
3. Plates were centrifuged (121xg, 15 seconds) and incubated for 1 hour at room temperature protected from light.
4. Samples were read for fluorescence (Ex/Em = 525(20)/598(25) nm) on a ViewLux CCD imager (PerkinElmer). Data were normalized to Acetyl-MSTI (0% activity) and MSTI (100% activity) and the resulting percent inhibition data were fitted to a 4-parameter Hill equation using NCATS in-house software.
Potency is read from the fitted curve at half-maximal effect.

| SMILES | activity change, negative = thiol reactive | Potency |
| --- | --- | --- |
| Oc1ccc([C@H]2COc3cc(O)ccc3C2)cc1 | -20.1% |  |
| CC1(CO)CC[C@]2(C(=O)O[C@@H]3O[C@H](CO)[C@@H](O)[C@H](O)[C@H]3O)CC[C@]3(C)C(=CCC4[C@@]5(C)CC[C@H](O[C@@H]6O[C@H](C(=O)O)[C@@H](O)[C@H](O)[C@H]6O)C(C)(C)C5CC[C@]43C)C2C1 (stereo not given in full) | -2.52% [at 11.5 µM] |  |
| CC12CC34C=CC(=O)C(C)(CCC(=O)O)C3C(CC1C4)O2 (stereo not given) | -16.4% |  |
| Nc1nc(CC(=O)Nc2ccc(CCNCC(O)c3ccccc3)cc2)cs1 (stereo not given) | 16.7% |  |
| NCCCC[C@H](NC(=O)[C@@H]1Cc2ccccc2CN1C(=O)CCC(=O)c1ccccc1)C(=O)NCC(c1ccccc1)c1ccccc1 | -10.5% |  |
| CC(=O)N1c2ccccc2C2(O)CC3C(=O)NC(CC(C)C)C(=O)N3C12 (stereo not given) | 20.7% |  |
| C[C@@H]1O[C@@H](O[C@H]2[C@H](OC(=O)C34CCC(C)(C)CC3C3=CCC5C6(C)CC(O)C(O[C@@H]7O[C@H](CO)[C@@H](O)[C@H](O)[C@H]7O)C(C)(C(=O)O)C6CCC5(C)C3(CO)CC4)O[C@H](C)[C@H](O)[C@@H]2O)[C@H](O)[C@H](O)[C@H]1O[C@@H]1OC[C@@H](O)[C@H](O)[C@H]1O (stereo not given in full) | 89.3% [at 11.5 µM] |  |
| CC1(C)C(=O)N2c3ccccc3[C@]3(CC(n4cnc5ccccc5c4=O)C(=O)O3)[C@H]2N1O (stereo not given in full) | 86.7% [at 25.6 µM] |  |
| C=C1CCC(OC(C)=O)C2(C)CC3(O)OC(=O)C(C)=C3CC12 (stereo not given) | 25.1% |  |
| COC(=O)[C@H](CC1C=NC=N1)NCC12CC3CC(CC(C3)C1)C2 (stereo not given in full) | -7.13% |  |
| C=C1[C@H]2CC[C@]3(O)[C@@](CC[C@@H]4[C@](C)(C(=O)O)CCC[C@]43C)(C2)[C@H]1OC(=O)/C(C)=C\C | 48.8% [at 25.6 µM] |  |
| C=C1CC[C@H]2[C@@](C)(CCC(O)[C@@]2(C)CO)[C@@H]1C/C=C(/C(=O)O)C(O)CO (stereo not given in full) |  | 6.56 µM (active) |
| OC[C@H]1O[C@@H](OCCc2ccc(O)cc2)[C@H](O)[C@@H](O)[C@@H]1O |  | 11.9 µM (active) |
| C[C@@H]1O[C@@H](O[C@H]2[C@H](O[C@H]3CC[C@@]4(C)C(CC[C@]5(C)C4CC=C4[C@@H]6CC(C)(C)CC[C@]6(C(=O)O)CC[C@]45C)[C@]3(C)CO)OC[C@H](O)[C@@H]2O)[C@H](O)[C@H](O[C@@H]2OC[C@@H](O)[C@H](O)[C@H]2O)[C@H]1O (stereo not given in full) | 366% [at 11.5 µM] |  |
| CC(=O)NCCCCn1c2c(c3ccccc31)C(=O)NCC2 | -21.6% |  |
| CC(C)(C)NCc1cc(Nc2ccnc3cc(Cl)ccc23)c2c(c1O)CCCC2 | -13.7% [at 0.461 µM] |  |
| Cc1ccc(C(=O)Nc2ccc(Oc3cc4cnn(C)c4cc3-c3cn[nH]c3)c(F)c2)c(=O)n1-c1ccc(F)cc1 | 41.7% |  |
| CC(C)(C)c1cc(CN2CCN(CC(O)c3ccc(Cl)cc3)CC2)cc(C(C)(C)C)c1O (stereo not given) | 0.959% |  |
| O=C(O)CCc1cccc(O[C@@H]2O[C@H](CO)[C@@H](O)[C@H](O)[C@H]2O)c1O |  | 8.26 µM (active) |
| C=CC1C(O[C@@H]2O[C@H](CO)[C@@H](O)[C@H](O)[C@H]2O)OC=C(C(=O)OC)C1CC(=O)O (stereo not given in full) | -15.2% [at 25.6 µM] |  |

| SMILES | activity change, negative = thiol reactive | Potency |
| --- | --- | --- |
| Clc1ccc2c(c1)C1=NCCN1c1c(-c3noc(C4CC4)n3)ncn1-2 | -25.2% |  |
| Nc1nonc1C(=Nc1ccc(F)c(Cl)c1)NO | 7.09% |  |
| COC(=O)[C@@]1(O)C=CC[C@@H]2[C@@]3(C)C[C@@H](c4ccoc4)OC(=O)[C@H]3CC[C@]21C | 28.3% |  |
| C=C1CCC2C(C)(C)C(O)CCC2(C)C1CCC(C)CCOC(=O)CCC(=O)O (stereo not given) | -23.4% [at 25.6 µM] |  |
| O=C(C1CC1)N1CC[C@@H](Cc2n[nH]c(=O)n2-c2ccc(-c3ccc4occc4c3)cc2)C1 | 49.7% [at 25.6 µM] |  |
| CC(CO[C@@H]1O[C@H](COC(=O)/C=C/c2ccc(O)c(O)c2)[C@@H](O)[C@H](O)[C@H]1O)C1(O)COC(=O)C1 (stereo not given in full) |  | 1.84 µM (active) |
| C=C/C=C/[C@@H]1OC[C@H](/C=C/C=C/C)[C@H]1O | 85.2% [at 85.7 µM] |  |
| COc1ccc([C@H]2Cc3cccc(O)c3C(=O)O2)cc1 | 14.3% |  |
| C=C1C2(CCC(=O)OC2(C)C)CC(OC(=O)/C(C)=C/C)C2(C)C13OC14C(=O)OC(C)(C(=O)C12C(=O)OC4C)C3OC(C)=O (stereo not given) | 17.3% [at 25.6 µM] |  |
| CC1(C)CC2C3=CCC4C5(C)CCC(OC6OC(CO)C(O)C(OC7OC(CO)C(O)C(OC8OC(CO)C(O)C(OC9OC(COC%10OC(CO)C(O)C(O)C%10O)C(O)C(O)C9O)C8O)C7O)C6O)C(C)(C)C5CCC4(C)C3(C)CCC2(C(=O)O)CC1O (stereo not given) | 31.3% [at 11.5 µM] |  |
| CC1(C)CC[C@]2(C(=O)O)CC[C@]3(C)C(=CCC4[C@@]5(C)C[C@H](O)[C@H](O[C@@H]6OC[C@H](O)[C@H](O)[C@H]6O)[C@@](C)(CO)C5CC[C@]43C)[C@@H]2C1 (stereo not given in full) | 1.62% [at 25.6 µM] |  |
| CC(C)c1cc2c(c(O)c1O[C@@H]1O[C@H](CO)[C@@H](O)[C@H](O)[C@H]1O)CC1(O)CCC(O)C(C)(C)C1CC2 (stereo not given in full) |  | 9.22 µM (active) |
| CC(C)C1(O[C@@H]2O[C@H](CO)[C@@H](O)[C@H](O)[C@H]2O)CC=C(CO)CC1 (stereo not given in full) |  | 11.7 µM (active) |
| CC(=O)C1CCC2(C)C3=C(CCC12C)C1(C)CCC(=O)C(C)(C)C1CC3 (stereo not given) | 49.6% |  |
| CN1C(=O)N[C@@H](Cc2c[nH]c3c(Cl)cccc23)C1=O | 7.24% |  |
| C[C@H]1CC[C@@]2(OC1)O[C@H]1CC3C4CC=C5C[C@H](O)C[C@@H](O[C@@H]6O[C@@H](C)[C@H](O)[C@@H](O)[C@H]6O[C@@H]6O[C@@H](C)[C@H](O)[C@@H](O)[C@H]6O)[C@]5(C)C4CC[C@]3(C)[C@H]1[C@@H]2C (stereo not given in full) | 99.5% [at 25.6 µM] |  |
| CC1(C)CC[C@]2(C(=O)O)CC[C@]3(C)C(=CCC4[C@@]5(C)CCC(O[C@@H]6OC[C@H](O)[C@H](O)[C@H]6O[C@@H]6O[C@H](CO)[C@@H](O)[C@H](O)[C@H]6O)[C@@](C)(CO)C5CC[C@]43C)[C@@H]2C1 (stereo not given in full) | 112% [at 25.6 µM] |  |
| C=CC1(C)CC2=CCC3C(C)(C(=O)O)CCCC3(C)C2CC1OC(C)=O (stereo not given) | 10.8% |  |
| c1ccc(Nc2nc3c(s2)CCCc2[nH]ncc2-3)nc1 |  | 1.5 µM (active) |
| CC(C)=CCC/C(C)=C/CC/C(C)=C/CC[C@]1(C)CCc2cc(O)cc(C)c2O1 | -23.6% [at 25.6 µM] |  |
